Laboratory results published in the supplement of paper PMC11732987, “Enantioselective OTUD7B fragment discovery through chemoproteomics screening and high-throughput optimisation” (Communications Chemistry, 2025).

What was measured:
Test in all cases: log2 ratio of Biotin-Ahx-Ub-VS probe labelling (fragment/DMSO); higher = less target engagement (more negative = stronger competition), active = hit call of the paper (q ≤ 0.05, log2 ratio ≤ -1)
Details in all cases: compound concentration: 200 uM; treatment time: 3 h
USP42 = molecular target: T1, USP42 (UniProt Q9H9J4)
T1 sequence (whole entry): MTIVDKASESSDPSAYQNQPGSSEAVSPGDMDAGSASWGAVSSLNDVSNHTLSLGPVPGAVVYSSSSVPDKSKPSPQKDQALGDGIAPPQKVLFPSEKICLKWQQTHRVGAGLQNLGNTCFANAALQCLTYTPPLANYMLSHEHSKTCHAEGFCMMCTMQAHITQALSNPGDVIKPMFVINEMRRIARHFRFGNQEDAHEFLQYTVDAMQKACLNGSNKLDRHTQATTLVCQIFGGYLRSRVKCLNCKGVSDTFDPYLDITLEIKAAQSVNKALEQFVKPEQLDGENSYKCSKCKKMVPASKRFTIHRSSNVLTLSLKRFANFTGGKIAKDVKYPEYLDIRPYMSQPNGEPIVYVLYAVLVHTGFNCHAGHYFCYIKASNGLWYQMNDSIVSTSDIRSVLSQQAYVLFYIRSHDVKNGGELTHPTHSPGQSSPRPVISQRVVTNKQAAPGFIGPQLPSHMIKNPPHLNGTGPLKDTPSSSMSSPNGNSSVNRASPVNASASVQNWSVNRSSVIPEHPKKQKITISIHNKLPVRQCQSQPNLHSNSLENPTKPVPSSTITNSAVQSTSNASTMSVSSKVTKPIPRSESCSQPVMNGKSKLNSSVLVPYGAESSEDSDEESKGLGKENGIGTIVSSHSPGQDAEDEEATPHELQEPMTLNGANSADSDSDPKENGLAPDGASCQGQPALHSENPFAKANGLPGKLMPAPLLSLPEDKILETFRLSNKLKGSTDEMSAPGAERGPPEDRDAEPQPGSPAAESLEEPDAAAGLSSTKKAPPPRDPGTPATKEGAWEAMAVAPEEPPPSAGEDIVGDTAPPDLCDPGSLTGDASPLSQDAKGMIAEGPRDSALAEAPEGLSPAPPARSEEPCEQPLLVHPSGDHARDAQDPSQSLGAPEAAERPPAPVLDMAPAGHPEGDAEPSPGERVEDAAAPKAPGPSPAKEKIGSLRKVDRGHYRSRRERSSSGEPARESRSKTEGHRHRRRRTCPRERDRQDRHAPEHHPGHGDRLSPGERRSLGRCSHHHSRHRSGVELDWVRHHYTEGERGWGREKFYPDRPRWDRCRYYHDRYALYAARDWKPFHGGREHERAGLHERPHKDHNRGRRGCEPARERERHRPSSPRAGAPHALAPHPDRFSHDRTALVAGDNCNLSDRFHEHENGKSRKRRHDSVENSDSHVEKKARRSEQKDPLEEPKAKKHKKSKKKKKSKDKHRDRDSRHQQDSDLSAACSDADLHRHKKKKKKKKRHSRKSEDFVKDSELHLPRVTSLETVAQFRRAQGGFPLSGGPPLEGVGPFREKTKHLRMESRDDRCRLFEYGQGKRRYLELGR
Method in brief: (§1)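 HEK293T lysate (495 µg per sample, in Tris/CHAPS/IGEPAL buffer with protease inhibitors) was exposed in triplicate for 3 h to fragment at 200 µM or to vehicle, then to Biotin-Ahx-Ub-VS at 0.5 µM final for 1 h. Labelled DUBs were enriched on NeutrAvidin, digested with LysC and trypsin, and analysed by diaPASEF LC-MS/MS. Spectronaut label-free quantities were normalised to the global median, and values are average log2 ratios of fragment over vehicle from an unpaired t-test. Only proteins with ≥2 unique peptides were used.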

USP46 = USP46 (UniProt P62068)
Method in brief: as §1

USP47 = molecular target: T2, USP47 (UniProt Q96K76)
T2 sequence (whole entry): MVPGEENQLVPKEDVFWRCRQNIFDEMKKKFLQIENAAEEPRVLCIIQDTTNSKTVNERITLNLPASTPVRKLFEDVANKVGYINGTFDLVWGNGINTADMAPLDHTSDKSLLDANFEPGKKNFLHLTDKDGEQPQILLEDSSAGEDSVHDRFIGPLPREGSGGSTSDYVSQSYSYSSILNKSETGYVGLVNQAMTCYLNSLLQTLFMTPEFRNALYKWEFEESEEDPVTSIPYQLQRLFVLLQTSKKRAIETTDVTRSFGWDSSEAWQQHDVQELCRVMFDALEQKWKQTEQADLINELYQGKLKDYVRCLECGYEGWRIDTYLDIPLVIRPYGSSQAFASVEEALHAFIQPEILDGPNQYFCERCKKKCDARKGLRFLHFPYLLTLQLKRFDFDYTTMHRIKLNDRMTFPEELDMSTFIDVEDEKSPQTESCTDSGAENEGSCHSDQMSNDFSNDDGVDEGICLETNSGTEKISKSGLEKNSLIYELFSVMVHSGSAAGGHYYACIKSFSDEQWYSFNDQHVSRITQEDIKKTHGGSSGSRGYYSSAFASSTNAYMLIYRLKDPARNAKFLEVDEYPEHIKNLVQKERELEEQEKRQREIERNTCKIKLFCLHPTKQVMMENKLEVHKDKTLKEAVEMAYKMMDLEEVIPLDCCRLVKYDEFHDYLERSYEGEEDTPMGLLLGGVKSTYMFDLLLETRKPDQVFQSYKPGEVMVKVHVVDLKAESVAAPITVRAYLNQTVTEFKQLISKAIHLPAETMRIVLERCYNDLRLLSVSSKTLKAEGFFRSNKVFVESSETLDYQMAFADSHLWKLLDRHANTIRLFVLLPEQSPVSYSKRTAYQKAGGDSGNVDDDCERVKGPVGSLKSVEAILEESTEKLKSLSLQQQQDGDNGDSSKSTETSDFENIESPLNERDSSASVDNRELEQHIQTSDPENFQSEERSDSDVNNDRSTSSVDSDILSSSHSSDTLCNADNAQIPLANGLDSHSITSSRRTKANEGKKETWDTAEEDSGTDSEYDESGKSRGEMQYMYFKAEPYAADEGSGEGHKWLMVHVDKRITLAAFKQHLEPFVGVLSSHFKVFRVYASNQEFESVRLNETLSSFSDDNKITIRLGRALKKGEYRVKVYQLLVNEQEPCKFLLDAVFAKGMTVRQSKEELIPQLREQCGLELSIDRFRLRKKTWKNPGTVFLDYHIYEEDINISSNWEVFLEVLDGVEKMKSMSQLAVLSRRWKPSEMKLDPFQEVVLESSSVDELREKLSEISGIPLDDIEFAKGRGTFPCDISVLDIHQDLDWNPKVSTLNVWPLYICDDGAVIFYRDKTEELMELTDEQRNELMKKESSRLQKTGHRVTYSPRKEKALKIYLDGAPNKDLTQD
Method in brief: as §1

USP48 = molecular target: T3, USP48 (UniProt Q86UV5)
T3 sequence (whole entry): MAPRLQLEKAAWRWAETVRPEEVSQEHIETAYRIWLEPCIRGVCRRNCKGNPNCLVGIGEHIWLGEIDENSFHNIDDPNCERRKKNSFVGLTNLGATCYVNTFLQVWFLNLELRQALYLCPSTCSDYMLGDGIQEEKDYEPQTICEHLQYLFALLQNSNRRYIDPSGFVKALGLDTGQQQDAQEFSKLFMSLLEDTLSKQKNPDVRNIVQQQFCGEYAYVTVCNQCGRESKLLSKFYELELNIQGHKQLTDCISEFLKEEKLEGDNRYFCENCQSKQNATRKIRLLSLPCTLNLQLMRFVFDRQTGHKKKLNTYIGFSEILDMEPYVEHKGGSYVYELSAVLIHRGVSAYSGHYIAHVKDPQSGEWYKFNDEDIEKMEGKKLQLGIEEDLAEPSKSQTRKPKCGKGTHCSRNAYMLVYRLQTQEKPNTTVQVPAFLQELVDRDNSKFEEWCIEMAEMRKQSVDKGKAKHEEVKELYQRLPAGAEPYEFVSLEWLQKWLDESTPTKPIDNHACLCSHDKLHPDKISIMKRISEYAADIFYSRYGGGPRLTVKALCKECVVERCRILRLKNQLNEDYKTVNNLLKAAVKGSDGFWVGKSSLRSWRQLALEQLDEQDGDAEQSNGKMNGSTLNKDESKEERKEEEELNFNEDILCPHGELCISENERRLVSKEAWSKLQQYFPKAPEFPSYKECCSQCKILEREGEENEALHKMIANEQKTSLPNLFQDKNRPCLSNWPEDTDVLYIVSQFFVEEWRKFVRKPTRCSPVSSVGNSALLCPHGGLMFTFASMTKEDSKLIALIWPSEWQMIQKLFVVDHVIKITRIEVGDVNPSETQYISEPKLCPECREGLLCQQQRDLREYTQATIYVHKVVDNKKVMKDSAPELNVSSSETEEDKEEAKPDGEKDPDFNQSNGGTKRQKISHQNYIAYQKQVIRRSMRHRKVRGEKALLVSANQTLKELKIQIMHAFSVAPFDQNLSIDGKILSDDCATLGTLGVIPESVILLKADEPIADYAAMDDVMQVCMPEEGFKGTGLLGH
Method in brief: as §1

USP5 = molecular target: T4, USP5 (UniProt P45974)
T4 sequence (whole entry): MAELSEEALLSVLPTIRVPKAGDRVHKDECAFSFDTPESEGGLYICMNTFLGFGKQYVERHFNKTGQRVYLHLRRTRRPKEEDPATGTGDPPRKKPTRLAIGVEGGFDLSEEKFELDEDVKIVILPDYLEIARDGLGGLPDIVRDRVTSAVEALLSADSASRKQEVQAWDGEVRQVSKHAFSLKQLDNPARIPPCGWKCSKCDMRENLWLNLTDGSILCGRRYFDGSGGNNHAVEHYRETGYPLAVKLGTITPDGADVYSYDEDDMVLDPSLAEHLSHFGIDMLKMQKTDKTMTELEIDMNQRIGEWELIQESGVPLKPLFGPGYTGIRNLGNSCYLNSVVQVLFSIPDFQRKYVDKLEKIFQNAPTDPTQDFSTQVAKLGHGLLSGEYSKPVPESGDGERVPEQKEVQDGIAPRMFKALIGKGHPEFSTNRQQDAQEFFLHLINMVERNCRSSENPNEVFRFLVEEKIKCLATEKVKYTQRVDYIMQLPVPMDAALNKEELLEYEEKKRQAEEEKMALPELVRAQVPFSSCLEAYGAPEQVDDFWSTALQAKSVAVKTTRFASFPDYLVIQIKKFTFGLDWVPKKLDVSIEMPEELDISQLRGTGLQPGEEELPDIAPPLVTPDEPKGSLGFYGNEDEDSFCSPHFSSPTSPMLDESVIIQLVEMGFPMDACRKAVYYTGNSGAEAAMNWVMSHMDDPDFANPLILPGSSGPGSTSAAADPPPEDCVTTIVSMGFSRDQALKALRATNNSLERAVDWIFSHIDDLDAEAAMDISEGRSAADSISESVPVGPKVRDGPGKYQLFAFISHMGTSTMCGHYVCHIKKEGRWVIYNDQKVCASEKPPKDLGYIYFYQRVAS
Method in brief: as §1

USP54 = USP54 (UniProt Q70EL1)
Method in brief: as §1

USP7 = USP7 (UniProt Q93009)
Method in brief: as §1

USP8 = molecular target: T5, USP8 (UniProt P40818)
T5 sequence (whole entry): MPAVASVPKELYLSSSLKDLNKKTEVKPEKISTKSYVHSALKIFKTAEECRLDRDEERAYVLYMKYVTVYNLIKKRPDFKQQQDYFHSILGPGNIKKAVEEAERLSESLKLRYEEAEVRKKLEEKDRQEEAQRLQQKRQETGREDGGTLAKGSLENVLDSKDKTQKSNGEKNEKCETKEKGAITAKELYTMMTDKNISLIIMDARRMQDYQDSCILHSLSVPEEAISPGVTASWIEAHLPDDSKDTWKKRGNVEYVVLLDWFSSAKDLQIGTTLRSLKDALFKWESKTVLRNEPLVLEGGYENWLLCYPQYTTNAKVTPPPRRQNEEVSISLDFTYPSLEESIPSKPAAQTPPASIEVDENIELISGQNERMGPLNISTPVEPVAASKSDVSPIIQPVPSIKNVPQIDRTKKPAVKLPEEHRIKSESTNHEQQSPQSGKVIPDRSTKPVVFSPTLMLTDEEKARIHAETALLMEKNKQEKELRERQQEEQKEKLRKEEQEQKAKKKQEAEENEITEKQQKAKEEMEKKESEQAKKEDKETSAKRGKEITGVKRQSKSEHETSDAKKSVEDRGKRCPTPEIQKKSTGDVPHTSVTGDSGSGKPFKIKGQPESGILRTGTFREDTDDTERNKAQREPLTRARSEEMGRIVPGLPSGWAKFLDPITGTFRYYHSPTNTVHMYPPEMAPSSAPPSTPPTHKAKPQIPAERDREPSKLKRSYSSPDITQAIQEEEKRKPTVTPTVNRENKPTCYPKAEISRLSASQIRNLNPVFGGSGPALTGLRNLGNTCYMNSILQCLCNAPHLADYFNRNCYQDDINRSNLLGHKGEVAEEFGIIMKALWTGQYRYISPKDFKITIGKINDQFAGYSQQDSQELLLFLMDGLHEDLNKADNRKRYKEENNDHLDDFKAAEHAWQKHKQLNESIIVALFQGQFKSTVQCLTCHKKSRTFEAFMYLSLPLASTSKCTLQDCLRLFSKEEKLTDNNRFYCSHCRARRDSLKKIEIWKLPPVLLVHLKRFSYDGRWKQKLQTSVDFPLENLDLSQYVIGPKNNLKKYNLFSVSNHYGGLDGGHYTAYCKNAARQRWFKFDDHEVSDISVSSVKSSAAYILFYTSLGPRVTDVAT
Method in brief: as §1

USP9X = USP9X (UniProt Q93008)
Method in brief: as §1

UniProt O00487 = molecular target: UniProt O00487
Method in brief: as §1

Measured: log2 ratio of Biotin-Ahx-Ub-VS probe labelling

USP54, sequence (Q70EL1 whole entry): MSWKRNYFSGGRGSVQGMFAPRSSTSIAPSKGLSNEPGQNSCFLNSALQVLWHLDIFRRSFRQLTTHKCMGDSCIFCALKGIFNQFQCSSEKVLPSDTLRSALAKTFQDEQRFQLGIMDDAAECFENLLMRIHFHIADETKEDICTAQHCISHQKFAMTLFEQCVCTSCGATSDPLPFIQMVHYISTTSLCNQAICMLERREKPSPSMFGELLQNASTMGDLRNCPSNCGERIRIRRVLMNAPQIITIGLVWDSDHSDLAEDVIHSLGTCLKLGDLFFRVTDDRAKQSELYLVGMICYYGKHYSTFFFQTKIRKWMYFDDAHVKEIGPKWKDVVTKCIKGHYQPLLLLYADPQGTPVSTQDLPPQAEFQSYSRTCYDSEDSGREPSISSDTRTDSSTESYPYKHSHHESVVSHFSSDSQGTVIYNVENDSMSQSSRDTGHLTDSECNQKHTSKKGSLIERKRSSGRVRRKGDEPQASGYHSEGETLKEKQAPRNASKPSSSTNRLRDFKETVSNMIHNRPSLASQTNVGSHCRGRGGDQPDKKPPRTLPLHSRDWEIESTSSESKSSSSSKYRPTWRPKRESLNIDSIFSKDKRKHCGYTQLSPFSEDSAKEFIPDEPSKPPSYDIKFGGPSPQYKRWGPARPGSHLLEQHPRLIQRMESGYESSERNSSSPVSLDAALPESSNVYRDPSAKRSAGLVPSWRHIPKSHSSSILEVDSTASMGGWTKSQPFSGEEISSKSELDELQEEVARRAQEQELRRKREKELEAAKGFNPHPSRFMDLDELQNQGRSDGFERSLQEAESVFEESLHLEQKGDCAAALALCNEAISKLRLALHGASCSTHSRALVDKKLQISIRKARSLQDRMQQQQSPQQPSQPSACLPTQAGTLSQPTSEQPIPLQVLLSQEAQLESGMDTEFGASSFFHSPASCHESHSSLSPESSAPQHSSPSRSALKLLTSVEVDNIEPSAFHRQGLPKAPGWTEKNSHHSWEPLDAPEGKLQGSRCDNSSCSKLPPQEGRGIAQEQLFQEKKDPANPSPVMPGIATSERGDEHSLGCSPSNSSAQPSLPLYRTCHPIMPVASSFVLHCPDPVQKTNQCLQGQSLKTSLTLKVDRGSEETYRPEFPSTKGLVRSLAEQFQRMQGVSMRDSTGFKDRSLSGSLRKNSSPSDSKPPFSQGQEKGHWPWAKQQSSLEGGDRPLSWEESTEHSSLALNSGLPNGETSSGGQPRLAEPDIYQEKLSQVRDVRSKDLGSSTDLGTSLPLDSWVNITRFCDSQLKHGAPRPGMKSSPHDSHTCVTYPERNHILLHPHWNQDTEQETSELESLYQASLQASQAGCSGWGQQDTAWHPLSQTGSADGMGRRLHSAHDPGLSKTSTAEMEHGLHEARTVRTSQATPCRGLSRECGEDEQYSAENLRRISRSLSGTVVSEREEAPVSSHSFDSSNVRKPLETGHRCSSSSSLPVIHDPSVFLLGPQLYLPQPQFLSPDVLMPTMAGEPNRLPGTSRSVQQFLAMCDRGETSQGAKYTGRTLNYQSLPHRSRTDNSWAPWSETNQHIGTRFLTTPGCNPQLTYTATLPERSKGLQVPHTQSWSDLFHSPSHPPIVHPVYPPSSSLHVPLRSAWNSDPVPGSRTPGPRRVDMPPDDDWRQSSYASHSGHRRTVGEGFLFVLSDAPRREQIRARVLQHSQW
USP46, sequence (P62068 whole entry): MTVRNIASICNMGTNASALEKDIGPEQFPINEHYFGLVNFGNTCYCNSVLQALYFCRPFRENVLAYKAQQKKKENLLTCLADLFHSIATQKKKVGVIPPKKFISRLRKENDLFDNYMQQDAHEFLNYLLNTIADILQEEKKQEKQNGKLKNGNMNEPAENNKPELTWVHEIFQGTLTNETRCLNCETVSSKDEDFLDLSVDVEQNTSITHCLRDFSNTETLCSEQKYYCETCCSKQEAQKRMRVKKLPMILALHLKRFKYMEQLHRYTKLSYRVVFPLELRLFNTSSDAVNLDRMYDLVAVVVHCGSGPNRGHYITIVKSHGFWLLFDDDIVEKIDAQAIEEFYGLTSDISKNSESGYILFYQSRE
UniProt O00487, sequence (O00487 whole entry): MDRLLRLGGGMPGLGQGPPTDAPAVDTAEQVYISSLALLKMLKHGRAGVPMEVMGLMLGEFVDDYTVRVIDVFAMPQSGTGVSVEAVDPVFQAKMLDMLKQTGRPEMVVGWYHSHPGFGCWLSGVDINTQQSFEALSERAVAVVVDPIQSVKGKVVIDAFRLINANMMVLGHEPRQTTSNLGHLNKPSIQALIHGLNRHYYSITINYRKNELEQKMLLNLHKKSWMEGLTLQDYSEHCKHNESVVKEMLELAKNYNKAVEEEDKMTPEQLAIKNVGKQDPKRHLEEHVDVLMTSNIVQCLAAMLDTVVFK
USP7, sequence (Q93009 whole entry, looked up): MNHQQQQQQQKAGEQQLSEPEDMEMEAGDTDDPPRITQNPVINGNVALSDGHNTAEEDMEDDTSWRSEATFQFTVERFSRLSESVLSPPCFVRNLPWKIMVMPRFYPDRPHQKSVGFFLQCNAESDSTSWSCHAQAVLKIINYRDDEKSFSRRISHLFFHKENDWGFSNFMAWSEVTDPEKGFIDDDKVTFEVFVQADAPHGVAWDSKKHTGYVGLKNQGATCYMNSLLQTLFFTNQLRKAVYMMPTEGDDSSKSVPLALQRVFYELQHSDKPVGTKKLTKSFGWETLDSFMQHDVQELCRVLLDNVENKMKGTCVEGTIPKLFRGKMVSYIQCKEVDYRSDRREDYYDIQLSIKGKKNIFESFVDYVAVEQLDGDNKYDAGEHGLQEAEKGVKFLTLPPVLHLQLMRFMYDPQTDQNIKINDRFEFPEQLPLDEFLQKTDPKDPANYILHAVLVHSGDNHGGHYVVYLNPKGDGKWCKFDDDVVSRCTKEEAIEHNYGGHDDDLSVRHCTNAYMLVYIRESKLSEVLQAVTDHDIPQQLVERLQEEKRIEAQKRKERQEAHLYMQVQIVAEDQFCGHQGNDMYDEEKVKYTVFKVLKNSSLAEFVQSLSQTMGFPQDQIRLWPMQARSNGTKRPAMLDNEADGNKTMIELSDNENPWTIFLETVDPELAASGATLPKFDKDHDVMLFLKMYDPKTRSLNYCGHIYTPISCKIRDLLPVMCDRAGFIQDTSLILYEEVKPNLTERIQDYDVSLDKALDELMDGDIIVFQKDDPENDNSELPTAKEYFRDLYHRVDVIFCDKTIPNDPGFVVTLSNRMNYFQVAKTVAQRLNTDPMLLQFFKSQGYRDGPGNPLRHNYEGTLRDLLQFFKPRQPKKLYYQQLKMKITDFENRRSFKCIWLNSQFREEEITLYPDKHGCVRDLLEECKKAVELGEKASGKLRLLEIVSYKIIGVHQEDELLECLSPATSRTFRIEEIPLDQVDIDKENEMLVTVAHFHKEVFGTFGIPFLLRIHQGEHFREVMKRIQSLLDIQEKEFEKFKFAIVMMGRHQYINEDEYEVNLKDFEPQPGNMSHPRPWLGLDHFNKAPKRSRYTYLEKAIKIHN

Cc1cccc(N(CCC#N)C(=O)CCl)c1C
inactive: USP42 0.0225 | USP46 0.0197 | USP47 -0.354 | USP48 -0.0383 | USP5 0.289 | USP54 0.431 | USP7 -0.47 | USP8 0.0891 | USP9X 0.0273 | UniProt O00487 0.0621

Cl.O=C(CCl)N1CCCC(c2ncc[nH]2)C1 (stereo not given)
inactive: USP42 -0.153 | USP46 0.183 | USP47 -0.357 | USP48 -0.331 | USP5 0.191 | USP54 0.506 | USP7 -0.273 | USP8 -0.0352 | USP9X -0.121 | UniProt O00487 -0.0974

O=C(CCl)Nc1cccc(NC(=O)c2ccccc2)c1
inactive: USP42 0.808 | USP46 0.291 | USP47 -0.303 | USP48 -0.0133 | USP5 0.0977 | USP54 -0.543 | USP7 0.0734 | USP8 0.244 | USP9X 0.246 | UniProt O00487 0.00956
